Experimental data as given in PubChem BioAssay (NCI).
Compounds without any hit were thinned out: in the full panel of roughly 79,000, 15% have a hit. Activity calls are given as the source filed them. Rule as the data show it: active = growth inhibition above about 70%; inactive = the rest.

How the values were obtained:
[1] = NCI Yeast Anticancer Drug Screen. Data for the rad50 strain (AID 155);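 also: 0% = growth of vehicle-only cultures of the same strain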; details: S. cerevisiae rad50 strain growth inhibition, hits give high values
How it was run: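 A DNA repair-deficient yeast mutant serves as the test organism; compound-induced growth inhibition is calculated against vehicle-treated cells.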

[2] = NCI Yeast Anticancer Drug Screen. Data for the mec2-1 strain (AID 157); details: S. cerevisiae mec2-1 strain, hits give high values
How it was run: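 Growth inhibition is read against vehicle-treated controls after compound exposure of the mec2-1 yeast strain, which is defective in DNA damage repair or cell cycle control.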

[3] = NCI Yeast Anticancer Drug Screen. Data for the sgs1 mgt1 strain (AID 161);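 also: 0% = growth of cultures given vehicle only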; details: S. cerevisiae sgs1 mgt1 strain, hits give high values
How it was run: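 Percent growth inhibition was derived by comparing compound-exposed mutant yeast with vehicle-exposed cultures. The strain carries alterations in DNA damage repair.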

[4] = NCI Yeast Anticancer Drug Screen. Data for the cln2 rad14 strain (AID 165);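 also: 0% = growth equal to vehicle treated cultures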; details: S. cerevisiae cln2 rad14 strain, hits give high values
How it was run: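 Growth inhibition, relative to vehicle-treated controls, is the read-out. The test organism is a yeast strain with defined genetic alterations, cln2 rad14.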

[5] = NCI Yeast Anticancer Drug Screen. Data for the bub3 strain (AID 167); details: S. cerevisiae bub3 mutant strain, hits give high values
How it was run: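 Inhibition values come from growth of compound-treated mutant yeast normalised to vehicle-treated controls.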

[6] = NCI Yeast Anticancer Drug Screen. Data for the mlh1 rad18 strain (AID 175); details: S. cerevisiae mlh1 rad18 strain growth inhibition, hits give high values
How it was run: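 Cells of a genetically altered yeast strain, deficient in DNA damage repair, were treated with compound. Their growth was then compared with that of vehicle-treated cultures to give inhibition.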

[7] = at 5.0 µM (retest, dose inferred, filed as 0.5)
[8] = at 50.0 µM (retest, dose inferred, filed as 5.0)

Measured: growth inhibition

COc1cccc2c1OC(c1cccc3ccccc13)C([N+](=O)[O-])=C2 (configuration not stated)
active: [1]; [8] 75% | [3]; [8] 70% | [5]; [8] 74% | [6]; [8] 81%
inactive: [1]; [7] 49% | [1]; at 50.0 µM 62.3% | [2]; [7] 32% | [2]; [8] 67% | [2]; at 50.0 µM 62.1% | [3]; [7] 39% | [3]; at 50.0 µM 61.4% | [4]; [7] 22% | [4]; [8] 62% | [4]; at 50.0 µM 47% | [5]; [7] 47% | [5]; at 50.0 µM 54.8% | [6]; [7] 49% | [6]; at 50.0 µM 58.8%

O=C1C=CC(=O)N1CCc1ccccc1
inactive: [1]; [7] -33% | [2]; [7] -31% | [3]; [7] -34% | [4]; [7] -10% | [5]; [7] -45% | [6]; [7] -90%
active: [1]; [8] 97% | [1]; at 50.0 µM 99.5% | [2]; [8] 98% | [2]; at 50.0 µM 99.5% | [3]; [8] 98% | [3]; at 50.0 µM 99.3% | [4]; [8] 98% | [4]; at 50.0 µM 99.3% | [5]; [8] 98% | [5]; at 50.0 µM 99.3% | [6]; [8] 97% | [6]; at 50.0 µM 99.2%

O=C(O)c1ccccc1C1c2ccccc2Oc2ccccc21
inactive: [1]; [7] 36% | [1]; [8] 5% | [2]; [7] -2% | [2]; [8] 16% | [3]; [7] -3% | [3]; [8] 3% | [4]; [7] 5% | [4]; [8] 6% | [5]; [7] 7% | [5]; [8] 17% | [6]; [7] 0% | [6]; [8] 7%
active: [1]; at 50.0 µM 95.4% | [2]; at 50.0 µM 94% | [3]; at 50.0 µM 95.4% | [4]; at 50.0 µM 97.3% | [5]; at 50.0 µM 91.2% | [6]; at 50.0 µM 95.8%

NC(=S)N/N=C1\NC(=O)/C(=C/c2ccc3c(c2)OCO3)S1
inactive: [1]; [7] 16% | [1]; [8] 12% | [1]; at 50.0 µM -45.6% | [2]; [7] 15% | [2]; [8] 20% | [2]; at 50.0 µM -40.6% | [3]; [7] 13% | [3]; [8] 13% | [3]; at 50.0 µM -13.3% | [4]; [7] 16% | [4]; [8] 11% | [4]; at 50.0 µM -13.9% | [5]; [7] 9% | [5]; [8] 31% | [5]; at 50.0 µM 0.7% | [6]; [7] 14% | [6]; [8] 18% | [6]; at 50.0 µM -14%

O=[N+]([O-])c1ccc2nc(Nc3ccccc3)c(Nc3ccccc3)nc2c1
inactive: [1]; [7] -18% | [2]; [7] 1% | [3]; [7] -1% | [3]; at 50.0 µM 63.9% | [4]; [7] 24% | [5]; [7] 15% | [6]; [7] -6%
active: [1]; [8] 91% | [1]; at 50.0 µM 74.1% | [2]; [8] 95% | [2]; at 50.0 µM 77.8% | [3]; [8] 93% | [4]; [8] 93% | [4]; at 50.0 µM 70.5% | [5]; [8] 93% | [5]; at 50.0 µM 72.2% | [6]; [8] 93% | [6]; at 50.0 µM 73%

O=C1c2ccccc2-c2nc3ncccc3cc21
active: [1]; [8] 93% | [1]; at 50.0 µM 95.7% | [2]; [8] 83% | [3]; [8] 78% | [5]; at 50.0 µM 79.4% | [6]; [8] 88% | [6]; at 50.0 µM 71.4%
inactive: [1]; [7] 27% | [2]; [7] 6% | [2]; at 50.0 µM 56.1% | [3]; [7] 4% | [3]; at 50.0 µM 42.2% | [4]; [7] 6% | [4]; [8] 63% | [4]; at 50.0 µM 57.9% | [5]; [7] 4% | [5]; [8] 57% | [6]; [7] -5%

Cn1nc(-c2ccccc2NC(=O)C(F)(F)F)c(=O)n(C)c1=S
inactive: [1]; [7] -3% | [1]; [8] 37% | [1]; at 50.0 µM 56.9% | [2]; [7] 3% | [2]; [8] 21% | [2]; at 50.0 µM 43.9% | [3]; [7] 14% | [3]; [8] 25% | [3]; at 50.0 µM 50.5% | [4]; [7] -3% | [4]; [8] 14% | [4]; at 50.0 µM 33.6% | [5]; [7] 4% | [5]; [8] 27% | [5]; at 50.0 µM 27.7% | [6]; [7] 0% | [6]; [8] 34%
active: [6]; at 50.0 µM 73.9%

Cc1ccc(S(=O)(=O)S/C(=N\c2ccccn2)Nc2ccccn2)cc1
active: [1]; [7] 75% | [2]; [7] 72% | [3]; [7] 90% | [5]; [7] 95% | [6]; [7] 85%
inactive: [1]; [8] 21% | [1]; at 50.0 µM 38.9% | [2]; [8] 32% | [2]; at 50.0 µM 39.9% | [3]; [8] 5% | [3]; at 50.0 µM 58.6% | [4]; [7] 14% | [4]; [8] 16% | [4]; at 50.0 µM 3% | [5]; [8] 11% | [5]; at 50.0 µM 14% | [6]; [8] 29% | [6]; at 50.0 µM 52.1%

NNc1ccc2ccccc2n1
active: [1]; [8] 98% | [1]; at 50.0 µM 87.5% | [2]; [8] 93% | [3]; [8] 99% | [4]; at 50.0 µM 86.9% | [5]; [8] 99% | [5]; at 50.0 µM 93.2% | [6]; [8] 99% | [6]; at 50.0 µM 93.4%
inactive: [1]; [7] -4% | [2]; [7] 1% | [2]; at 50.0 µM 52.5% | [3]; [7] 3% | [3]; at 50.0 µM 46.2% | [4]; [7] 6% | [4]; [8] 52% | [5]; [7] 14% | [6]; [7] 19%
